# Compound activity as filed in PubChem.
# KinaseGlo FLuc = Counterscreen for Luciferase (Kinase-Glo TM) Inhibition; Luciferin 4-monooxygenase (Photuris pensylvanica), Q27757; 0.28% of 200,000 active; Potency, µM (series often up to 38.3 µM), most hits filed as inhibitors; Kinase-Glo luciferase, ATP luminescence, 8 min; AID 1379, 2008; further: nearly all actives have a fitted effect of over 60% in size
#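 Compound is pinned into ATP-containing buffer (10 uM ATP, imidazole pH 7.2, 7 mM MgCl2). Kinase-Glo luciferase reagent is then added. Light output is recorded following an 8-min room-temperature incubation.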
# SMN2 splice enh = qHTS Assay for Enhancers of SMN2 Splice Variant Expression; AID 1458, 2008; Potency, µM (doses to about 46.1 µM), hits mostly activators; HEK293 SMN2-luciferase splicing reporter, luminescence, 30-36 h; 2.8% of 210,000 active; further: nearly all actives have a fitted effect of over 55% in size
#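 qHTS luciferase splicing reporter: luminescence rises when SMN2 exon 7 is included in transfected HEK293 cells. Compound exposure lasted 30-36 h at 37C, with 4.5 mM final sodium butyrate as control, followed by a ONE-Glo read.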
# FLuc counter = qHTS profiling assay for firefly luciferase inhibitor/activator using purifed enzyme and Km concentrations of substrates (counterscreen for miR-21 project). Luciferin 4-monooxygenase (Photinus pyralis), P08659. purified FLuc, Km substrates, luminescence inhibition. Potency, µM (highest dose often 57.5 µM), actives largely listed as inhibitors. 6.9% of 360,000 active. AID 588342, 2011; further: nearly all actives have a fitted effect of over 55% in size
# Target sequence (P08659 whole entry, looked up): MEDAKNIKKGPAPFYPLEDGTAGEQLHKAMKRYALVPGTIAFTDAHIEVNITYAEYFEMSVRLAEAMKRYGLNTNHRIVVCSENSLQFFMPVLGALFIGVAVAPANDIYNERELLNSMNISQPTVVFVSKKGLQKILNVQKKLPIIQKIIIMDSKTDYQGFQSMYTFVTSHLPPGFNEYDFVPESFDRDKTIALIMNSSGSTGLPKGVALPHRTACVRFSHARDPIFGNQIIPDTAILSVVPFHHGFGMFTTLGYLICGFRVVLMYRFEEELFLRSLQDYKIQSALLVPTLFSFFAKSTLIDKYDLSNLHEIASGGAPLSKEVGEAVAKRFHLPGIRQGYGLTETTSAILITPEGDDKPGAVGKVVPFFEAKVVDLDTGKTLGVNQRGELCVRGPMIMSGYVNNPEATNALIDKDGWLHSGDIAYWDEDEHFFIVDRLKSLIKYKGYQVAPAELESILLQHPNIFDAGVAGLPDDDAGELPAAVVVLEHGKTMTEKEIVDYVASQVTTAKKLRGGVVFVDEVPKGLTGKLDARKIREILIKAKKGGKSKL
#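 Purified P. pyralis luciferase, 10 nM final, with Km-level 10 uM D-luciferin and 10 uM ATP in 50 mM Tris acetate pH 7.5, 10 mM Mg acetate, 0.01% Tween-20, 0.05% BSA; 6-point qHTS titration about 60 µM downward; luminescence read.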
# Rab9 prom act = qHTS Assay for Rab9 Promoter Activators; Huh7 Rab9 promoter-luciferase reporter, luminescence, 24 h; Potency, µM (titrated, usually from 9.22 µM), usual class: activators; 2.8% of 320,000 active; AID 485297, 2010; further: nearly all actives have a fitted effect of over 60% in size
#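 Quantitative HTS format; Huh7 Rab9-luciferase reporter cells (1500/well) receive compound 2 h post-plating, incubate 24 h at 37 °C, then get luciferase reagent for 10 min before luminescence reading.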
# NPC1 prom act = qHTS Assay for NPC1 Promoter Activators; Huh7 NPC1 promoter luciferase reporter, 24 h; AID 485313, 2010; 2.4% of 320,000 active; Potency, µM (top dose mostly 9.22 µM), actives largely listed as activators; further: nearly all actives have a fitted effect of over 60% in size
#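 In 1536-well qHTS, Huh7 cells harboring an NPC1 promoter–luciferase construct received compound for 24 h; activation was quantified by luminescence following luciferase reagent addition.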
# ELG1 genotoxic = qHTS screen for small molecules that induce genotoxicity in human embryonic kidney (HEK293T) cells expressing luciferase-tagged ELG1; HEK293T ELG1-luciferase reporter, luminescence, 16 h; 1.3% of 330,000 active; Potency, µM (top dose mostly 46 µM), most hits filed as activators; further: nearly all actives have a fitted effect of over 60% in size
#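 HEK293T cells expressing luciferase-tagged ELG1 were treated with compound or DMSO for 16 hr at 37°C. Luciferase activity was then read after 30 min with ONE-Glo at room temperature; rising signal flags genetic stress.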
# Hits are given with their value; 0 = inactive; ? = inconclusive; - = not tested or not shown; ! = repeats disagree; [ ] = dose if it differs, or a comment. Most compounds without a hit are left out; they make up all but 7.4% or so of the library. The call rests on the fitted dose curve; in most records, active means well fitted curve in the direction sought with a large enough effect; inconclusive means small, poorly fitted or top-dose-only effect, or another doubt; inactive means no such curve, though single readings can be large; an effect the other way counts as inactive or inconclusive.
SMILES,KinaseGlo FLuc,SMN2 splice enh,FLuc counter,Rab9 prom act,NPC1 prom act,ELG1 genotoxic
N#C/C(=C\c1ccc[nH]1)C(=O)Nc1ccccc1F,-,-,?,0.5µM,1.3µM,12µM
NCCc1nnc(SCC(=O)Nc2cccc(Cl)c2)o1,-,-,0,0,0,0
Cc1cc(C(=O)COC(=O)c2ccncc2)c(C)n1Cc1ccco1,0,0,0.85µM,?,0,0
COc1cc(C(=O)Nc2ccc(C)cn2)c([N+](=O)[O-])cc1OC,0,0,0,0,0,0
CCCCNc1ncnc2c1nnn2C,-,-,0,-,-,-
Cc1nc(N=Nc2ccc(O)cc2)n[nH]1,-,-,17µM,?,3.2µM,?
COc1cc(/C=C2\C(=O)N(c3ccccc3)N=C2C)ccc1Oc1ccc([N+](=O)[O-])cc1[N+](=O)[O-],0,0,?,0,0,0
O=C(COc1ccccc1)Nc1nnc(S(=O)(=O)Nc2ccccc2)s1,-,-,1.51µM!,0,0,0
Fc1ccccc1/C=N/Nc1ncnc2nc[nH]c12,0,13µM,?,0,0,21µM
CC1=NN(c2ccccc2)C(=O)/C1=C\c1sccc1C,-,-,7.6µM,0,0,0
O=C(Nc1nc(-c2ccccn2)cs1)C12CC3CC(CC(O)(C3)C1)C2,0,11µM,6.7µM,3.2µM,2.2µM,?
CCCCc1nn2c(=O)cc(COC(=O)CNC(=O)c3ccccc3C)nc2s1,-,-,0,-,-,-
O=C(CSc1nnc(-c2cccnc2)o1)Nc1ccccn1,0,13µM,0,4µM,3.2µM,7.3µM
COC(=O)c1sc(N2C(=O)c3oc4ccc(C)cc4c(=O)c3C2c2ccc(OC)cc2)nc1C (stereo unspecified),-,0,0,-,-,-
Cc1ccc(-c2noc(CN(C3CCCCC3)S(=O)(=O)c3ccc(F)cc3)n2)cc1,-,0,0,-,-,-
c1cncc(CSc2ccc(-c3ccc4c(c3)OCO4)nn2)c1,0,0,17µM,2.8µM,3.2µM,0
CCCC(=O)Nc1ccc2oc(-c3ccncc3)nc2c1,0,0,?,0,0,0
Cn1c(=O)c(-c2ccc(F)cc2)nc2cncnc21,0,0,-,-,-,-
CN1C=C/C(=C\c2cc[n+](C)c3ccccc23)c2ccccc21,0,0,17µM,0,0,0
O=C(NCc1ccc2c(c1)OCO2)c1cnc2n(c1=O)CCS2,0,0,0,0,0,0
Cc1nc(-c2ccc(Cl)cc2)sc1CCNC(=O)C(=O)Nc1ccc(F)cc1F,-,-,0,-,-,-
CCCc1ccc(-c2cc(N)n[nH]2)cc1,0,0,7.6µM,?,?,16µM
COc1cc(/C=C/C(=O)Nc2ccc3[nH]c(=O)[nH]c3c2)cc(OC)c1OC,0,0,?,0,0,0
COc1ccccc1/C=C/C(=O)NCCC1=CCCCC1,0,11µM,11µM,3.2µM,4µM,?
CCOC(=O)CNC(=O)CSc1ncnc2c1cnn2-c1ccc(Cl)cc1,0,0,0,0,0,0
SMILES,KinaseGlo FLuc,SMN2 splice enh,FLuc counter,Rab9 prom act,NPC1 prom act,ELG1 genotoxic
COc1ccc(-c2cc(-c3ccccc3)nc(SCC(=O)Nc3ccccc3F)c2C#N)cc1,-,0,0,-,-,-
Cc1ccc(-c2cc(C(=O)N3CCCC3)no2)cc1,0,0.89µM,0.76µM,?,?,0.23µM
c1ccc(-n2ncc3c(NC4CCCCCC4)ncnc32)cc1,-,-,2.7µM,1.8µM,1.8µM,?
CCOC(=O)c1ccc(NC(=O)Nc2ccc(OC)c(OC)c2)cc1,0,0,?,0,0,0
Cc1ccc(/C=N/Nc2ccc(Cl)nn2)cc1,-,-,?,3.16µM,1.78µM,?
CC1CCC(NC(=O)c2ccc3c(c2)N(Cc2cccc(F)c2)C(=O)c2ccccc2S3)CC1 (stereo unspecified),-,-,0,-,-,-
Cc1ccc2occ(CC(=O)Nc3c(C(=O)Nc4ccc(Cl)cc4)oc4ccccc34)c2c1,-,0,0,-,-,-
COc1ccc(Cl)cc1NC(=O)COC(=O)C1CC1,-,-,-,0,0,0
CN1CCN(c2ccc(NC(=O)c3ccc(-c4cccc([N+](=O)[O-])c4)o3)cc2)CC1,0,0,15µM,0,0,0
O=C(/C=C/c1cccs1)Nc1scc(-c2ccccc2)c1C(=O)O,0,11µM,3.8µM,1.1µM,1.4µM,?
N#C[C@H]1CN[C@H](N)N[C@@H]1N,0[7.66 µM],0[9.22 µM],-,-,-,-
CC[C@H](C)[C@@H](NC(=O)O[C@@H]1C(=O)c2ccc(OC)cc2O[C@H]1c1cccc(C(F)(F)F)c1)C(=O)OC,0,0,-,-,-,-
Cc1ccc(-c2nc(CS(=O)(=O)CC(=O)Nc3ccc(Br)cc3F)c(C)o2)cc1,-,0,0,-,-,-
COc1ccc(/C=C/C(=O)c2ccc[nH]2)c(OC)c1OC,0,?,8.5µM,?,?,?
COC(=O)Nc1ccc(Oc2ccccc2)cc1,0,?,?,0,0,?
O=C(CCN1C(=O)/C(=C/c2ccc(F)cc2)SC1=S)Nc1cc([N+](=O)[O-])ccc1O,-,-,12µM,0,0,0
O=C(Nc1ccc(Br)cc1F)N1CCC2(CC1)Oc1ccccc1C(=O)N2Cc1ccccc1F,-,0,0,-,-,-
COc1ccc(Nc2nc3ccccc3nc2NS(=O)(=O)c2ccc(Cl)cc2)cc1OC,-,0,6.75µM,-,-,-
Cc1cc(C)n(CCN(C)Cc2nc(Cc3ccccc3F)no2)n1,0,-,4.8µM,?,?,?
COc1cc(/C=C(\C#N)c2nnc(N3CCOCC3)n2-c2ccccc2)ccc1O,-,-,0,0,0,?
CC1CCN(c2oc(-c3ccccc3Cl)nc2C#N)CC1,-,-,11µM,?,?,?
CCc1ccccc1NC(=O)CSc1nnc(COc2ccccc2Cl)o1,-,0,17µM,-,-,-
Nc1nc(CSc2ncccn2)nc(Nc2ccccc2)n1,0,14µM,24µM,4µM,4.5µM,?
CN1C(=O)NC(c2ccccc2)C2=C1CN(c1cccc(C(F)(F)F)c1)C2=O (stereo unspecified),0,0,0,0,0,0
COc1cccc(Nc2c(Nc3cccc(OC)c3)c(=O)c2=O)c1,-,-,0,0,0,0
SMILES,KinaseGlo FLuc,SMN2 splice enh,FLuc counter,Rab9 prom act,NPC1 prom act,ELG1 genotoxic
COc1cc(/C=C2\SC(c3ccc(C)cc3)=NC2=O)cc(OC)c1O,0,0,6.7µM,0,0,0
Cc1[nH]n(-c2ccccc2)c(=O)c1N=Nc1ccccc1O,0,-,8.5µM,0,0,0
O=C(NNC(=O)c1ccccc1O)c1cc2ccccc2o1,-,-,26.9µM,?,4.47µM,?
C[C@H]1Cc2c(-c3ccccc3)nc3c(c2CO1)CN(C(=O)Nc1cccc(C#N)c1)CC3,0[7.66 µM],0[9.22 µM],-,-,-,-
COc1cc(/C=C2/C(=N)N3C(=NC2=O)SN=C3S(C)(=O)=O)ccc1OS(=O)(=O)c1ccc(C)cc1,-,-,0,0,0,0[9.26 µM]
COc1ccc(C(=O)Sc2ccc(C)cc2)cc1OC,0,0,6.75µM,0,0,0
O=C(O)c1cccc(NC(=O)c2ccccc2NC(=O)c2cccc([N+](=O)[O-])c2)c1,-,-,?,0,0,0
COc1cc2ccccc2cc1C(=O)NC1CCCCC1,-,-,12µM,?,0,0
